PGC1a acetyl inh = PGC1a acetylation modulation, inhibitor mode | U2OS PGC1a acetylation, AlphaScreen anti-acetyl-lysine; with virally co-expressed GCN5 acetyltransferase | inhibition, % at 15.6 µM | hit rate 0.17% among 350,000;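 active = every replicate shows inhibition of at least 40%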
PDI inh = inhibitors of human protein disulfide isomerase; PDI insulin aggregation turbidity, A650, 90 min; inhibition, % at 10 µM; AID 588391; P07237; hit rate 0.052% among 350,000;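 active = mean inhibition across replicates of 30% or more, whatever share of single replicates reach that level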
Target sequence (P07237 whole entry, looked up): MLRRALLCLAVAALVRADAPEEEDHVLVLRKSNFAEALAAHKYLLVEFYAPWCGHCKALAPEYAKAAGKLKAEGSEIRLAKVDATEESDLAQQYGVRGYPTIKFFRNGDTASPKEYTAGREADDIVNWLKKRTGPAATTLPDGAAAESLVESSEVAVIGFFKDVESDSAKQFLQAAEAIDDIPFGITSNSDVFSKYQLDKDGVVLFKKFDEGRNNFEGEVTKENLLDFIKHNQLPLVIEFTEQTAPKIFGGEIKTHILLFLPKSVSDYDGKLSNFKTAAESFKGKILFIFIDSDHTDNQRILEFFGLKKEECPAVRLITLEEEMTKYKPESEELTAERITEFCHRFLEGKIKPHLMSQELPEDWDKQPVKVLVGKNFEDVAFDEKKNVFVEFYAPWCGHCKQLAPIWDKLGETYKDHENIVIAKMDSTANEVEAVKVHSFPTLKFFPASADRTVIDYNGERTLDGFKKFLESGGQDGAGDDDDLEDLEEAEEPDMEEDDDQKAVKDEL
ERAP1 HTS inh = inhibitors of human ERAP1 aminopeptidase | Q9NZ08 | recombinant ERAP1, Leu-AMC fluorescence, 60 min | inhibition, % at 10.7 µM | hit rate 0.15% among 340,000;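 active = mean replicate inhibition of at least 30%, or all replicates individually reaching that 30% level; inactive = mean below 30% and not every replicate reaching it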
PglD DTNB = inhibitors of Campylobacter jejuni PglD acetyltransferase; purified PglD enzyme, DTNB colorimetric CoA detection; inhibition, % at 12.5 µM; hit rate 0.098% among 360,000; in the data active = inhibition above about 16%, passing the limit was not always enough
CaV13 ICDI inh = Primary screen for inhibitors of IQ motif and Ca2+-dependent inactivation inhibitor domain binding in CACNA1D, Förster resonance energy transfer in living cells, …; inhibition, % at 12.3 µM; HEK cells, CFP/YFP FRET ICDI-IQ, plate reader, 10 min; percent FRET-ratio fall versus neutral wells; hit rate 0.098% among 340,000; AID 743397;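 active = mean replicate inhibition of at least 30% and at least 1% of replicates passing that level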
ERp5 block = blocks human ERp5 reductase activity on insulin; hit rate 0.05% among 350,000; Q15084; inhibition, % at 9.99 µM; ERp5 insulin aggregation, absorbance 650 nm, 90 min;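 active = mean replicate inhibition above about 25%, with every replicate also reaching it, limit read from the data, passing the limit was not always enough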
Numbers stand for hits; 0 = inactive; - = no result shown; + = active, no number; ! = not active in a repeat. This is a sample that favours compounds with a hit; in the whole collection about 0.46% have one here.

SMILES	PGC1a acetyl inh	PDI inh	ERAP1 HTS inh	PglD DTNB	CaV13 ICDI inh	ERp5 block
CCC(=O)Nc1ccc2c(c1)OC[C@@H](C)N(C(=O)COC)C[C@H](C)[C@@H](OC)CN(C)C2=O	0	-	-	-	-	-
N#C[C@@H]1[C@H](c2ccccc2C2=CCCCC2)[C@H](CO)N1C(=O)NC1CCCCC1	0	-	0	-	-	0
CCOc1ccccc1-n1c(SCC(=O)Nc2nccs2)nnc1-c1ccoc1C	0	0	0	0	0	0
O=C(C[C@@H]1C[C@H]2c3cc(NC(=O)Nc4ccccc4F)ccc3O[C@H]2[C@H](CO)O1)NCC(F)(F)F	0	0	0	0	0	84!
Cc1ccccc1S(=O)(=O)N[C@@H]1CC[C@@H](CCn2cc(-c3ccccc3)nn2)O[C@H]1CO	0	-	0	0	-	0
O=C(NC1CCCCCCC1O)c1ccccc1 (stereo not given)	57	0	0	-	0	0
C[C@H](CO)N1C[C@H](C)[C@H](CN(C)C(=O)C2CC2)Oc2ncc(C3=CCCC3)cc2C1=O	0	-	-	-	-	-
O=C(Nc1ccc(N2CCN(Cc3ccccc3F)CC2)cc1)c1ccccc1[N+](=O)[O-]	0	0	0	-	0	0
CCOc1cc(/C=C2\SC(=S)N(C(C(=O)O)c3ccccc3)C2=O)ccc1O (stereo not given)	0	35	-	0	0	0
C[C@@H]1CN([C@@H](C)CO)C(=O)c2cc(NS(=O)(=O)c3cn(C)cn3)ccc2O[C@@H](C)CCCCO[C@@H]1CN(C)Cc1ccccc1	0	-	0	0	-	0
CN(C)CC1CC/C(=C\c2ccc(O)cc2)C1=O (stereo not given)	-	87	0	-	0	0
Cc1cccc(COc2ccc(/C=C3/C(=O)N(C)C(=S)N3C)cc2)c1	71	0	0	0	0	0
O=C(NC[C@@H]1CC[C@@H]2[C@@H](CN2Cc2cc(-c3ccccc3)on2)O1)c1ccc2c(c1)OCO2	0	-	0	-	-	0
O=C(O)c1ccc(N/N=C/c2ccc(-c3ccccc3Cl)o2)cc1	0	0	0	0	+	0
Cc1cc(C)nc(NC(=O)/C=C/c2ccccc2Cl)n1	0	0	-	-	0	-
C[C@@H]1CCCCO[C@@H](CN(C)C(=O)c2ccccc2)[C@H](C)CN([C@H](C)CO)C(=O)c2cc(NS(=O)(=O)c3ccc(Cl)cc3)ccc2O1	0	-	0	0	-	0
CO[C@@H]1CN(C)C(=O)c2cc(NS(=O)(=O)CC(F)(F)F)ccc2OC[C@H](C)N(CCC(F)(F)F)C[C@@H]1C	0	-	0	0	-	0
CCN(C(=O)c1cc2c(=O)n3cccc(C)c3nc2n1CCCOC)C1CCCCC1	0	0	50	0	0	0
CN(C)c1ccc(C=C2SC(=S)NC2=O)cc1	51	0	0	0	0	0
COC(=O)C1=C(C)N(C)C(=O)NC1c1ccc(C)cc1 (stereo not given)	0	0	0	0	0	0
Cc1ccc(Nc2nc(-c3c(C)nc4ncccn34)cs2)cc1	0	0	-	0	0	-
O=c1c2cc(F)ccc2sn1-c1ccccc1Cl	-	0	61	0	0	0
COc1ccc(CN(C)C[C@H]2Oc3c(NC(=O)NC(C)C)cccc3C(=O)N([C@@H](C)CO)C[C@@H]2C)cc1	0	-	0	0	-	0
O=C1C=CC(=O)c2c(O)c(N3CCN(CCO)CC3)c(Cl)c(O)c21	51	0	0	-	0	0
CC(=O)c1sc(N/N=C\c2ccc(N(C)C)cc2)nc1C	0	0	0	0	+	0
SMILES	PGC1a acetyl inh	PDI inh	ERAP1 HTS inh	PglD DTNB	CaV13 ICDI inh	ERp5 block
C[C@]12CC[C@@H]3c4ccc(OS(=O)(=O)O)cc4CC[C@H]3[C@@H]1CCC2=O	0	0	0	0	0	0
O=S1(=O)CC(O)C(O)CS1 (stereo not given)	-	-	65	-	0	0
CC1CCN(C(=O)COc2ccc(S(=O)(=O)N3CCCC3)cc2)CC1	0	0	0	0	0	0
COc1cccc2c1C(=O)c1c(O)c3c(c(O)c1C2=O)C[C@@](O)(C(C)=O)C[C@@H]3O[C@H]1C[C@H](N)[C@H](O)[C@H](C)O1	51	0	0	0	0	0
CCOC(=O)CC1(C)OCC(C[N+]2(C)CCCCC2)O1 (stereo not given)	-	0	96	-	0	0
C[C@H]1CN([C@@H](C)CO)C(=O)c2cccc(NS(=O)(=O)c3ccccc3)c2O[C@H]1CN(C)Cc1ccc(Cl)c(Cl)c1	0	-	0	0	-	0
Cc1cc(Cl)ccc1OCc1n[nH]c(=S)n1C1CCCCC1	0	32	-	0	0	-
CC(=O)Nc1ccc(NC2=C/C(=N/S(=O)(=O)c3cccs3)c3ccccc3C2=O)cc1	70	0	0	-	0	0
O=C(CCCN1C(=O)c2ccccc2C1=O)NCCCN1CCOCC1	-	0	-	0	0	-
CN1C(=O)c2cc(NS(=O)(=O)c3ccccc3F)ccc2OC[C@@H]2O[C@H](CC(=O)NC3Cc4ccccc4C3)CC[C@H]21	-	-	0	0	-	0
CC(=O)OC(COC1C[C@@H]2CC[C@@]1(C)C2(C)C)C[N+]1(C)CCCCC1 (stereo not given in full)	0	0	100	-	0	0
COc1cccc2c1C(=O)c1c(O)c3c(c(O)c1C2=O)C[C@@](O)(C(=O)CO)C[C@@H]3O[C@H]1C[C@H](N)[C@@H](O)[C@H](C)O1	0	0	-	0	-	-
COCC(=O)N(C)C[C@H]1Oc2cc(-c3ccc(C)cc3)ccc2S(=O)(=O)N([C@@H](C)CO)C[C@@H]1C	0	-	0	0	-	0
C[C@H]1CN([C@@H](C)CO)C(=O)Cc2cc(NC(=O)NC3CCCCC3)ccc2O[C@H]1CN(C)CC1CC1	0	-	0	0	-	0
O=c1[nH]c2ccccc2nc1Cc1ccccc1	0	0	-	-	0	-
C[C@H](CO)N1C[C@H](C)[C@H](CN(C)C)Oc2c(NC(=O)Nc3ccccc3)cccc2C1=O	0	-	0	0	-	0
COc1cc(CN2CCN(Cc3ccccc3C(F)(F)F)CC2)cc(OC)c1OC	63	0	0	0	0	0
O=C(NC1CCCCC1c1ccccc1)c1ccccc1 (stereo not given)	-	0	0	-	0	0
N#Cc1cccc(-c2ccc([C@@H]3[C@@H]4CN(S(=O)(=O)c5ccc(-c6ccccc6)cc5)C[C@H]3N4)cc2)c1	93	-	0	-	-	0
Cc1ccc(-n2sc3ccccc3c2=O)cc1	-	0	-	-	0	-
CNNC(=S)NC1CC2CC1C1C=CCC21 (stereo not given)	0	0	0	0	41	-
Cc1ccc(Cn2ccc(NC(=O)c3nn(C)cc3[N+](=O)[O-])n2)cc1	0	0	0	0	0	0
CN(CC(=O)Nc1ccccc1C(F)(F)F)C(=O)CSc1nnc(-c2ccncc2)n1C	0	0	35	0	0	0

Screening data: PubChem, Broad Institute
